Arbovirus anti: arbovirus infection inhibition. arbovirus infection cell-based antiviral screen. inhibition, % at 10 µM. actives 0.37% (n = 200,000). AID 1251; in the data active = inhibition above about 30%
p97 ATPase inh: human p97 ATPase inhibition | P55072 | actives 0.42% (n = 220,000) | recombinant p97 ATPase, Kinase-Glo ATP luminescence, 3 h | inhibition, % at 8 µM; in the data active = inhibition above about 15%;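 also: 0% = DMSO vehicle and 100% = wells lacking enzyme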
S1P3 antag: blocks the human S1P3 receptor; CHO S1P3 NFAT-BLA reporter, FRET fluorescence, antagonist mode; actives 0.27% (n = 170,000); inhibition, % at 4.98 µM;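 active = inhibition above the plate cutoff, the mean inhibition of test wells on that plate plus 3 SD, cut at about 28% in these data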;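 also: cells challenged with S1P at its EC80 of 0.8 µM; blue over green emission ratio from cleaved BLA substrate after 4 h stimulation; 0% = S1P-stimulated wells and 100% = unstimulated DMSO-only wells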
Redox H2O2 prof: compounds producing H2O2 with reducing agent – biochemical, NIH compound library profiling, artefact control for MLSCN library redox annotation, primary screen | DTT-dependent redox cycling H2O2, phenol red/HRP absorbance; 100% = 100 µM peroxide control, 0% = buffer | actives 0.03% (n = 200,000) | AID 878 | activation, % at 10 µM;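 active = activation of at least 50% relative to the plate's high and low controls in the primary single-dose screen; inactive = activation below 50%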;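 also: compound incubated with DTT at 0.8 mM final as the reducing agent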
S1P4 antagonist: antagonists of human S1P4 receptor | S1P4-expressing cells, antagonist mode, reporter read-out | O95977 | inhibition, % at 4.98 µM | actives 0.26% (n = 220,000); in the data active = inhibition above about 29%;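 also: 0% = wells stimulated with agonist and 100% = vehicle wells without agonist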
Target sequence (O95977 whole entry, looked up): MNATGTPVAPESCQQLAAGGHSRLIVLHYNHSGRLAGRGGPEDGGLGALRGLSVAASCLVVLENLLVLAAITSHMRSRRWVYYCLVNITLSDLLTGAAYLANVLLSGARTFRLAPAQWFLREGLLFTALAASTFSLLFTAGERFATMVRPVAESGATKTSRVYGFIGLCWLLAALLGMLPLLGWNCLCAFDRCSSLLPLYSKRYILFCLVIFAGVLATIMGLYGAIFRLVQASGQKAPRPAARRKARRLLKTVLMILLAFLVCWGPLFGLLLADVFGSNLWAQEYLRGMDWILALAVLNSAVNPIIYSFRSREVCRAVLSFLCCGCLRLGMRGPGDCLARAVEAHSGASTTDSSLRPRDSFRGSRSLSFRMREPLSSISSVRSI
S1P4 agonist: agonists of human S1P4 receptor; O95977; S1P4-expressing cell line, agonist reporter assay; activation, % at 4.98 µM; actives 0.35% (n = 220,000); AID 1509; in the data active = activation above about 11%;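 also: 0% = DMSO vehicle and 100% = reference agonist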
p97 inh conf: confirmation of human p97 ATPase inhibitors | shares compounds with p97 ATPase inh | recombinant p97 ATPase, Kinase-Glo ATP luminescence | inhibition, % at 8 µM | actives 44% (n = 760);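 active = percent inhibition of p97 ATPase above a set limit, the primary screen's mean plus 3 SD, cut at about 15% in these data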;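 also: 0% = DMSO wells and 100% = wells lacking p97 protein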
The depositor's hits bear a star; . = no result shown. Sampled rows, rich in hits. Any-hit rate of the full collection: about 1.6%.

SMILES	Arbovirus anti	p97 ATPase inh	S1P3 antag	Redox H2O2 prof	S1P4 antagonist	S1P4 agonist	p97 inh conf
COC(=O)c1c(NC(=O)/C=C/C(=O)O)sc(Cc2ccccc2)c1C	9.6	15.3*	1.0	0.1	-26.8	1.0	23.4*
Cc1[nH]c2ccccc2c1C(=O)COC(=O)c1ccc([N+](=O)[O-])s1	-21.2	39.1*	-22.9	0.8	1.4	-1.5	31.3*
Cn1c2ccccc2c(=O)c2c(=O)n(Cc3ccco3)c(-c3ccc(F)cc3)nc21	.	46.3*	11.4	.	17.7	-0.5	17.4*
O=C(CC(=O)NC1CCCCC1)N/N=C/c1ccccc1F	5.2	1.6	-28.6	-0.1	-1.8	-1.8	.
CCCC(C)NC(=O)Cc1ccc(Br)cc1 (stereo unspecified)	-0.3	3.0	3.3	0.2	-14.0	1.4	.
Clc1ccc2c(c1)C(N1CCNCC1)Cc1ccccc1S2 (stereo unspecified)	-37.9	-1.5	.	-0.4	7.9	-0.3	.
CC(C)(C)OC(=O)N/N=C/c1cccn1-c1ccc([N+](=O)[O-])cc1	.	16.3*	-20.7	.	9.3	0.1	13.1
Clc1c(Cl)c(Cl)c2n[nH]nc2c1Cl	.	18.9*	-8.9	.	12.2	-1.4	15.3*
COC(=O)CSc1nc(C)cc(N2CCOCC2)n1	5.0	1.9	9.7	-0.3	-20.8	-0.1	.
N#CC1=C(N)Oc2cc(Nc3ccccc3)ccc2C1c1ccncc1 (stereo unspecified)	-36.6	19.8*	.	6.7	-7.8	-2.3	33.3*
O=C(NC1CCCCC1)C(=S)NC1CCCCC1	3.4	1.6	-10.8	0.5	-5.3	0.7	.
S=c1[nH]nc(-c2cccnc2)n1/N=C/C=C/c1ccccc1	-4.2	7.4	-11.9	0.4	11.6	-2.6	.
Cc1cc(NCc2ccccc2)nc(-c2ccccc2O)n1	-7.0	20.4*	4.2	-0.7	0.0	1.5	34.7*
CC(Sc1ccsc1[N+](=O)[O-])C(=O)NCc1ccccc1 (stereo unspecified)	19.2	15.9*	8.8	0.2	4.0	5.9	8.0
CN1CCN(CCCNC(=O)c2cn(C3CCCCC3)c(=O)c3c2c2ccccc2n3C)CC1	-7.8	23.2*	.	0.1	8.6	1.5	4.0
COc1cc(C(=O)Nc2nc(-c3ccc(Cl)cc3)c(C)s2)ccc1OCC(=O)Nc1ccc(F)cc1	-34.8	-1.1	-12.6	-0.2	-9.0	0.3	.
COc1ccc(CN2CN(S(=O)(=O)c3ccccc3)c3nc4ccccc4nc32)cc1	.	-0.1	1.3	.	2.4	-1.2	.
CCOC(=O)N1CCC(N2Cc3cccc(C(=O)Nc4ccc(F)cc4)c3C2=O)CC1	6.0	3.6	.	0.8	7.3	-0.9	.
CCN(CC)CCNc1nc2cc(OC)c(OC)cc2c2nc(-c3ccccc3)nn12	-41.6	-1.9	.	0.3	-54.9	0.5	.
C=Cn1cc[n+](CC(=O)C(C)(C)C)c1	-8.4	-0.5	0.7	0.0	-19.2	-2.6	.
Cc1cccc(N=C2NC(=O)/C(=C/C=C/c3ccco3)S2)c1C	-5.7	20.9*	-19.2	0.8	-21.2	1.2	12.4
CCc1nnc(NS(=O)(=O)c2ccc(NC(=S)Nc3ccc(F)cc3)cc2)s1	-2.4	16.7*	-5.8	0.2	-7.1	0.7	3.3
CCOc1ccc(NC(=O)CSc2nnc(Cn3cnc4ccccc43)n2C)cc1	2.4	3.0	.	0.6	10.5	-0.8	.
Fc1ccccc1OCC1CCCN(Cc2nc(CC3CC3)no2)C1 (stereo unspecified)	9.8	-0.9	-5.7	-0.6	13.3	1.5	.
COc1cc2c(cc1OC)CN(C(=O)CSc1nc3[nH]ncc3c(=O)n1-c1ccccc1)CC2	11.8	20.0*	-24.5	-0.4	-9.0	1.3	11.9
SMILES	Arbovirus anti	p97 ATPase inh	S1P3 antag	Redox H2O2 prof	S1P4 antagonist	S1P4 agonist	p97 inh conf
O=S(=O)(CCSc1nc2ccccc2s1)c1nc2ccccc2s1	-31.0	22.7*	.	-0.5	11.6	0.0	16.9*
CCC(=O)Nc1ccc(Br)c(Cl)c1	3.5	16.3*	-14.9	0.4	-12.1	-0.7	10.9
COc1ccccc1CNC(=O)C(C)Sc1ccsc1[N+](=O)[O-] (stereo unspecified)	14.4	19.5*	1.3	0.5	-3.7	0.8	8.0
NS(=O)(=O)c1ccc(Nc2nc(-c3ccc(O)cc3O)cs2)cc1	3.3	26.6*	.	-0.4	-9.5	1.0	50.5*
CCN(CC)CCNC(=O)C(=O)NCC1OCCN1C(=O)c1ccc2c(c1)OCO2 (stereo unspecified)	4.7	1.5	-13.7	0.1	-29.1	1.5	.
Cc1c(C(=O)O)c(C(=O)O)nc2ccc(N3CCOCC3)cc12	2.4	10.2	6.9	-1.4	-1.8	-2.1	.
O=C(CN1C(=O)CSc2ccc(S(=O)(=O)N3CCOCC3)cc21)NCCCN1CCc2ccccc2C1	5.1	-4.1	-15.2	-0.5	0.0	-0.6	.
Cc1nc2ccccc2n1CC(=O)NCCN1CCCC1	8.1	35.4*	-15.3	0.8	-21.7	-0.8	7.0
Cc1cccc(C)c1NC(=O)CSCc1cccc(CSCC(=O)Nc2c(C)cccc2C)n1	-9.7	15.6*	.	0.1	10.1	-1.1	3.7
O=C(O[C@@H]1OC2COC(=O)c3cc(O)c(O)c(O)c3-c3c(cc(O)c(O)c3O)C(=O)O[C@@H]([C@H]1O)[C@@H]2O)c1cc(O)c(O)c(O)c1	-13.5	38.3*	-5.2	-0.8	13.2	0.7	60.4*
Cc1nc(SCC(=O)N(C)C2CCCCC2)[nH]c(=O)c1Cc1ccccc1	1.4	0.9	.	0.3	-4.0	1.4	.
Cc1cc(Nc2ccccc2)nc(-c2ccccc2O)n1	-32.5	25.4*	31.4	-0.2	-6.9	-2.8	40.4*
CN1c2ccccc2C(C)(C)C12C=Nc1c(cc(N3CCOCC3)c3ccccc13)O2 (stereo unspecified)	-9.8	29.4*	.	-2.9	6.8	1.2	3.5
Cc1nn(C)c2ncc(C(=O)c3cc(F)ccc3O)cc12	0.6	1.7	.	0.1	-0.8	1.1	.
Cc1c(Cl)cnc(NC(=O)COC(=O)Cc2coc3ccc4ccccc4c23)c1Cl	-0.9	5.4	-1.4	0.1	-8.9	1.0	.
O=c1[nH][nH]c2cc(=O)n(-c3cccc(C(F)(F)F)c3)nc12	2.0	-1.6	0.6	-0.2	3.5	-0.9	.
Cc1cc(C)nc(NNC(=O)c2ccccc2O)n1	8.2	4.1	1.1	-0.8	-20.4	0.6	.
COc1ccc(Cl)cc1NC(=O)CC(C)=O	0.1	17.3*	5.5	-0.5	-12.4	-2.5	9.2
O=C(CSc1nnc(CNc2ccc(F)cc2)o1)N1c2ccccc2Sc2ccccc21	-10.8	1.9	.	-1.9	-12.6	-0.9	.
Cc1cc(NC2CCCCC2)nc(-c2ccccc2O)n1	-0.7	-0.3	.	-8.2	5.0	1.2	.
